Assay [1] in a line: qHTS of pediatric cancer cell lines to identify multiple opportunities for drug repurposing: Primary screen for SK-N-SH cells (AID 1347098). Also: nearly all actives have a fitted effect of over 65% in size. The essentials:
(§1)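 Cells (500-1,000/well) rested 5 h, then received compounds for 48 h; metabolically active cells were measured by CellTiter-Glo luminescence. Final concentrations spanned up to 46 µM (MIPE, 11-point) or 0.59 nM-46 µM (NPC, 8-point) in primary screens, 11-point in follow-ups.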

Assay [2] is described as follows: qHTS of pediatric cancer cell lines to identify multiple opportunities for drug repurposing: Primary screen for NB1643 cells (AID 1347099). Also: nearly all actives have a fitted effect of over 50% in size. The essentials:
(§2)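 Cells seeded at 500-1,000 cells/well in growth media, rested 5 hours at 37 degrees C, 5% CO2, then dosed; MIPE compounds at 11-point (from 0.78 nM) and NPC at 8-point (from 0.59 nM) final concentrations. Viability by CellTiter-Glo luminescence after 48 hours.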

The nature of assay [3]: qHTS of pediatric cancer cell lines to identify multiple opportunities for drug repurposing: Primary screen for LAN-5 cells (AID 1347100). In a few lines: (§3)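 Cells (500-1,000/well) in growth media were settled 5 h at 37 degrees C, then given compounds for 48 h. Viability was read as CellTiter-Glo luminescence. Primary runs used MIPE at 11 points (0.78 nM-46 µM) and NPC at 8 points (0.59 nM-46 µM); follow-ups used 11 points.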

Assay [4] in a line: qHTS of pediatric cancer cell lines to identify multiple opportunities for drug repurposing: Primary screen for Rh18 cells (AID 1347102). Also: nearly all actives have a fitted effect of over 65% in size. The essentials: as §3
Assay [5] in a line: qHTS of pediatric cancer cell lines to identify multiple opportunities for drug repurposing: Primary screen for MG 63 (6-TG R) cells (AID 1347105). Also: nearly all actives have a fitted effect of over 50% in size. The essentials: as §2
Assay [6] is described as follows: qHTS of pediatric cancer cell lines to identify multiple opportunities for drug repurposing: Primary screen for control Hh wild type fibroblast cells (AID 1347106). Also: nearly all actives have a fitted effect of over 55% in size. The essentials: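 Viability after 48 h compound treatment at 37C, 500-1,000 cells/well, read as ATP luminescence with CellTiter-Glo. Primary screens used 11-point (MIPE, 0.78 nM-46 µM) or 8-point (NPC, 0.59 nM-46 µM) final concentrations; follow-up screens used 11-point dilutions.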

Assay [7] is described as follows: qHTS of pediatric cancer cell lines to identify multiple opportunities for drug repurposing: Primary screen for Rh30 cells (AID 1347107). Also: nearly all actives have a fitted effect of over 75% in size. The essentials:
as §3

Assay [8] is described as follows: qHTS of pediatric cancer cell lines to identify multiple opportunities for drug repurposing: Primary screen for BT-12 cells (AID 1347101). Also: nearly all actives have a fitted effect of over 25% in size. The essentials:
as §1

Assay [9] can be described thus: qHTS of pediatric cancer cell lines to identify multiple opportunities for drug repurposing: Primary screen for RD cells (AID 1347104). Also: nearly all actives have a fitted effect of over 55% in size. The essentials:
as §2

Assay [10] is described as follows: qHTS of pediatric cancer cell lines to identify multiple opportunities for drug repurposing: Primary screen for Rh41 cells (AID 1347108). Also: nearly all actives have a fitted effect of over 70% in size. The essentials:
as §2

A short description of assay [11]: qHTS of pediatric cancer cell lines to identify multiple opportunities for drug repurposing: Confirmatory screen for NB1643 cells (AID 1347109). Also: nearly all actives have a fitted effect of over 45% in size. The essentials:
as §3

The nature of assay [12]: qHTS of pediatric cancer cell lines to identify multiple opportunities for drug repurposing: Confirmatory screen for A673 cells (AID 1347110).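 Also: cells exposed to compound for 48 h before the viability read; nearly all actives have a fitted effect of over 65% in size.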 The essentials:
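Viability was read as ATP luminescence (CellTiter-Glo) after 48 h of compound exposure at 37 C in A673 cells seeded at 500-1,000/well. Titrations reached 46 uM final, with 11 points in the confirmatory screen. Concentration-response curves were fitted directly.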

The nature of assay [13]: qHTS of pediatric cancer cell lines to identify multiple opportunities for drug repurposing: Confirmatory screen for SK-N-MC cells (AID 1347111).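 Also: cells exposed to compound for 48 h before the readout; nearly all actives have a fitted effect of over 70% in size.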 The essentials:
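Metabolically active cells were quantified by ATP-dependent luminescence (CellTiter-Glo, 15 min at room temperature) following 48 h treatment. Cells had been plated at 500-1,000 per well and settled for 5 h beforehand.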

Assay [14] can be described thus: qHTS of pediatric cancer cell lines to identify multiple opportunities for drug repurposing: Confirmatory screen for LAN-5 cells (AID 1347113). Also: nearly all actives have a fitted effect of over 65% in size. The essentials:
as §3

Assay [15] in a line: qHTS of pediatric cancer cell lines to identify multiple opportunities for drug repurposing: Confirmatory screen for DAOY cells (AID 1347114). Also: nearly all actives have a fitted effect of over 65% in size. In a few lines: (§4)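 Viability measured as metabolically active cells via CellTiter-Glo luminescence following 48 hours of compound exposure, 11-point dilutions in confirmatory testing. 500-1,000 cells/well plated 5 hours before dosing; controls were DMSO and 2.3 µM bortezomib.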

The nature of assay [16]: qHTS of pediatric cancer cell lines to identify multiple opportunities for drug repurposing: Primary screen for OHS-50 cells (AID 1347103). Also: nearly all actives have a fitted effect of over 40% in size. In a few lines:
as §1

Assay [17] can be described thus: qHTS of pediatric cancer cell lines to identify multiple opportunities for drug repurposing: Confirmatory screen for NB-EBc1 cells (AID 1347115).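 Also: cells exposed to compound for 48 h before the viability read; nearly all actives have a fitted effect of over 45% in size.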 In a few lines:
as §3

A short description of assay [18]: qHTS of pediatric cancer cell lines to identify multiple opportunities for drug repurposing: Confirmatory screen for SJ-GBM2 cells (AID 1347116). Also: nearly all actives have a fitted effect of over 60% in size. In a few lines: as §4
Assay [19] can be described thus: qHTS of pediatric cancer cell lines to identify multiple opportunities for drug repurposing: Confirmatory screen for BT-12 cells (AID 1347112). Also: nearly all actives have a fitted effect of over 55% in size. In a few lines: as §3

The structures appear in SMILES notation. Records with an inconclusive call do not appear. The source made the active and inactive calls. Calls follow the shape of the dose curve; as a rule, active = well fitted curve in the direction sought with a large enough effect; inconclusive = small, poorly fitted or top-dose-only effect, or another doubt; inactive = no such curve, though single readings can be large; an effect the other way counts as inactive or inconclusive.
Potency is read from the fitted curve at half-maximal effect.

With `CC(C)c1noc(N2CCC(COc3ccc(-c4ccc(S(C)(=O)=O)cc4)nc3)CC2)n1`, the Potency entry in [1], in assay [2], in [3], in assay [4], in [5] and in assay [6] was “inactive” throughout. Further, the Potency result in assay [7] is “inactive”.
In the case of `CN1CCN(c2cc(C(=O)Nc3ccc4c(c3)-c3c(c(C(N)=O)nn3-c3ccc(F)cc3)CC4)c(Cl)cn2)CC1`, the Potency is 7.64 µM (active) in assay [1]; 1.18 µM (active) in [2]; 16.6 µM (active) in [3]; 30.6 µM (active) in assay [8]; 20.9 µM (active) in assay [4]; 16.6 µM (active) in assay [9]. The Potency in assay [5] was 23.5 µM (active); in assay [6] it was 20.9 µM (active); in [7] it was 16.6 µM (active); in assay [10], 20.9 µM (active); in [11], 23.3 µM (active); in assay [12] it was 14.7 µM (active). The Potency in assay [13] is 20.8 µM (active); in [14], 16.5 µM (active); in assay [15], 23.3 µM (active).
With `COc1cc(Nc2ncc(F)c(Nc3ccc4c(n3)N(COP(=O)(O)O)C(=O)C(C)(C)O4)n2)cc(OC)c1OC`, the Potency in [1] is 4.29 µM (active); in assay [2], 0.187 µM (active); in [3] it was 1.87 µM (active); in assay [4], 1.87 µM (active); in assay [9] it was 3.32 µM (active); in [5], 0.935 µM (active). The Potency in assay [10] is 3.72 µM (active); in assay [11], 5.85 µM (active); in [13] it was 11.7 µM (active); in assay [14] it was 10.4 µM (active); in [15], 3.69 µM (active). For the same molecule, the Potency entry in assay [6] is “inactive”.
On to `Nc1ccccc1NC(=O)c1ccc(CNc2nccc(-c3cccnc3)n2)cc1`, for which the Potency in assay [1] was 2.41 µM (active); in [2], 0.296 µM (active); in assay [3] it was 0.743 µM (active); in assay [8], 4.85 µM (active); in assay [4], 2.09 µM (active); in assay [16], 0.968 µM (active). The Potency in [9] was 2.96 µM (active); in assay [5] it was 3.72 µM (active); in assay [6] it was 14.8 µM (active); in [10], 1.18 µM (active); in assay [12], 2.61 µM (active); in assay [15] it was 2.93 µM (active). Besides, the Potency in assay [18] is 1.47 µM (active). Moreover, the Potency entry in [7], in assay [13] and in assay [17] was “inactive” in each case.
`CNC(=O)c1c(F)cccc1Nc1nc(Nc2cc3c(cc2OC)CCN3C(=O)CN(C)C)nc2[nH]ccc12`: the Potency in [1] was 8.57 µM (active); in [2], 0.132 µM (active); in assay [3], 0.0526 µM (active); in [4] it was 8.33 µM (active); in assay [16], 0.344 µM (active); in assay [9], 0.662 µM (active). The Potency in [5] was 18.7 µM (active); in [7], 2.96 µM (active); in assay [10] it was 0.148 µM (active); in [11], 0.465 µM (active); in [13], 0.414 µM (active); in assay [14] it was 0.208 µM (active). The Potency in assay [17] is 5.85 µM (active); in assay [18] it was 0.928 µM (active). Further, the Potency result in [6] is “inactive”.
`C[C@@H](Oc1cc(-n2cnc3ccc(CN4CCN(C)CC4)cc32)sc1C(N)=O)c1ccccc1C(F)(F)F`: the Potency in assay [1] is 0.108 µM (active); in [2], 0.0235 µM (active); in assay [3] it was 0.0332 µM (active); in [8] it was 24.3 µM (active); in assay [4], 20.9 µM (active); in [16], 0.0968 µM (active). Moreover, the Potency in assay [11] was 42.7 µM (active); in assay [12], 0.117 µM (active); in assay [13], 0.0537 µM (active); in [19] it was 47.9 µM (active); in assay [14], 10.7 µM (active); in [17], 0.24 µM (active). Also, in assay [18], the Potency was 10.4 µM (active). The Potency result in assay [5] and in assay [10] was “inactive” each time.
Consider `O=C(c1cncc(Br)c1)N1CCC(N2CCCC2)CC1`, for which the Potency result in [1], in assay [2], in assay [3], in [8], in assay [4] and in [16] was “inactive” each time. In addition, the Potency result in assay [9], in assay [5], in assay [6] and in assay [7] was “inactive” throughout.
In the case of `CC1=C(CO)C(=O)O[C@@H]([C@@H](C)[C@H]2CC[C@H]3[C@@H]4C[C@H]5O[C@]56[C@@H](O)C=CC(=O)[C@]6(C)[C@@H]4CC[C@]23C)C1`, the Potency in [1] was 3.41 µM (active); in assay [2], 0.132 µM (active); in [3] it was 0.187 µM (active); in [8], 0.769 µM (active); in [4], 2.64 µM (active); in assay [9], 0.418 µM (active). Besides, the Potency in assay [5] was 0.743 µM (active); in [7] it was 2.35 µM (active); in assay [10] it was 1.18 µM (active); in [12], 18.5 µM (active); in assay [19] it was 10.4 µM (active). Besides, the Potency entry in assay [6], in [13], in assay [15], in [17] and in [18] was “inactive” in each case.
`COc1cc2c(cc1-c1c(C)noc1C)ncc1[nH]c(=O)n([C@H](C)c3ccccn3)c12`: the Potency in [1] is 21.5 µM (active); in assay [2], 11.8 µM (active); in assay [3], 5.9 µM (active); in assay [8] it was 19.3 µM (active); in assay [4] it was 5.9 µM (active); in assay [16], 0.485 µM (active). Besides, the Potency in [9] was 4.69 µM (active); in assay [5] it was 1.87 µM (active); in [6], 16.6 µM (active); in [7], 23.5 µM (active); in [10], 9.35 µM (active).
Regarding `Cc1cc(CN2CCN(c3c(Br)cnc4nc(-c5ccc(N6CCN(C)CC6)cc5)[nH]c34)CC2)no1`, the Potency in [1] is 21.5 µM (active); in [2], 16.6 µM (active); in assay [3], 0.418 µM (active); in assay [4], 20.9 µM (active); in assay [16], 30.6 µM (active); in [9], 26.4 µM (active). Also, the Potency is 18.7 µM (active) in [5] and 5.9 µM (active) in assay [10]. Also, the Potency result in assay [6] was “inactive”.
As for `CC(C)(O)c1cc2nc(-c3cnc(N)nc3)nc(N3CCOCC3)c2s1`, the Potency in assay [1] is 8.57 µM (active); in assay [2], 0.187 µM (active); in assay [3], 0.372 µM (active); in assay [4], 0.372 µM (active); in assay [16], 0.0306 µM (active); in assay [9], 0.209 µM (active). Moreover, the Potency in assay [5] is 0.0469 µM (active); in [7], 5.26 µM (active); in assay [10], 0.372 µM (active); in assay [11], 1.47 µM (active); in assay [12], 1.85 µM (active); in assay [13] it was 1.17 µM (active). Besides, the Potency in assay [14] was 0.737 µM (active).
Take `COc1cc(C(=O)N2CCC(N3CCN(C)CC3)CC2)ccc1Nc1ncc2c(n1)N(C)c1ccccc1C(=O)N2C`: the Potency was 21.5 µM (active) in assay [1]; 9.35 µM (active) in assay [2]; 5.26 µM (active) in assay [3]; 11.8 µM (active) in assay [4]; 7.69 µM (active) in assay [16]; 14.8 µM (active) in assay [9]. The Potency in assay [5] and in assay [10] was 9.35 µM (active) throughout.

Values taken from PubChem BioAssay (NCATS).
